Measured values: PubChem BioAssay AID1851 (National Center for Advancing Translational Sciences (NCATS), 2009)
In all, about 16,000 compounds went through this assay and about 5,100 (32%) were called active. Another 25% or so got no clear call; they are omitted. The list shows a part of the results. Unmarked numbers belong to inactive results. Calls follow the shape of the dose curve; as a rule, active = well fitted curve in the direction sought with a large enough effect; inconclusive = small, poorly fitted or top-dose-only effect, or effect the other way; inactive = no such curve, though single readings can be large or run the other way.

target: Cytochrome P450 3A4 (Homo sapiens) (UniProt P08684); test: Cytochrome panel assay with activity outcomes; details: recombinant CYP, pro-luciferin dealkylation, luminescence, p450-cyp3a4; series mostly up to 57.1 µM; activity, negative = inhibition: at the top concentration
Sequence (P08684 whole entry, looked up): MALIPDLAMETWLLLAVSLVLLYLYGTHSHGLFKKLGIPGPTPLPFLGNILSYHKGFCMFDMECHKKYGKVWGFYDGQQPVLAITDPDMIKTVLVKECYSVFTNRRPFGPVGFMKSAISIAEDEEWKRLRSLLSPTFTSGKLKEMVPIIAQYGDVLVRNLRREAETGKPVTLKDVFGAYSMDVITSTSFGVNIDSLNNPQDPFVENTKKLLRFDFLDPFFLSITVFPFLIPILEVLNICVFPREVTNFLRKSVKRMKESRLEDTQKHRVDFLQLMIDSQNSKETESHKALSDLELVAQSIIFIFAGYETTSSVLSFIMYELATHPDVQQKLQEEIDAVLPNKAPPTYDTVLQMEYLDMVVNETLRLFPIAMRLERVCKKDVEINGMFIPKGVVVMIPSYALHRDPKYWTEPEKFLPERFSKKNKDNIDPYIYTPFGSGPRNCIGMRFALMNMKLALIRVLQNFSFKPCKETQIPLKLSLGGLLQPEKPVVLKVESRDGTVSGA
% is scaled to controls: 0 for no effect and ±100 for the full control effect.

Row | Structure (SMILES) | AC50 | activity, negative = inhibition
1 | C[C@@H]1O[C@H]1P(=O)(O)O |  | 9.75%
2 | CN1CC[C@@]23c4ccccc4N[C@H]1[C@]21CCN(C)[C@@H]3Nc2ccccc21 |  | -11.4% [at 25.6 µM]
3 | CN[C@H](Cc1ccccc1)c1cccc(OC)c1O |  | -2.26% [at 11.4 µM]
4 | CC(C)C(=O)CP(=O)(O)O |  | 2.74% [at 11.4 µM]
5 | O=C(Oc1ccc([N+](=O)[O-])cc1)N1CCC(N2CCCCC2)CC1 |  | -28.2%
6 | C[N+]1(C)C2CC[C@H]1CC(OC(=O)[C@@H](CO)c1ccccc1)C2 (stereo partly drawn) |  | 8.45% [at 11.4 µM]
7 | O=C(O)c1cc(N=Nc2ccc([As](=O)(O)O)cc2)ccc1O |  | 1.38% [at 11.4 µM]
8 | C[C@@]12CC[C@H]3[C@H](CC=C4C[C@@H](O)CC[C@@]43C)[C@@H]1CC[C@@H]2N(CCO)CCO |  | 12.7% [at 11.4 µM]
9 | c1ccc(CCN2CCOCC2)nc1 |  | -6.24% [at 11.4 µM]
10 | N[C@@H](CP(=O)(O)O)C(=O)O |  | -3.52% [at 11.4 µM]
11 | O=C(O)[C@@H]1[C@H](C(=O)O)[C@]2(Cl)C(Cl)=C(Cl)[C@@]1(Cl)C2(Cl)Cl |  | -9.54% [at 11.4 µM]
12 | COc1ccc2[nH]cc(CCN)c2c1 |  | -6.61%
13 | CC1(C)CCC2=C(O1)c1ccccc1C(=O)C2=O | 15.8 µM (active) | 
14 | COc1ccc2cc1Oc1ccc(cc1)C[C@H]1c3cc(c(OC)cc3CCN1C)Oc1c(OC)c(OC)cc3c1[C@@H](C2)N(C)CC3 |  | -2.4% [at 11.4 µM]
15 | NC(N)=NC(=O)c1nc(Cl)c(N)nc1N |  | inactive
16 | C/C=C(\C)C(=O)O[C@@H]1C(C)=C2[C@H]([C@@H]1OC(=O)CCCCCCC)[C@@](C)(OC(C)=O)C[C@@H](OC(=O)CCC)[C@@]1(O)[C@H]2OC(=O)[C@]1(C)O | 3.98 µM (active) | 
17 | c1cc(CN2CC3(CCNCC3)C2)ccn1 |  | -30.5%
18 | NC(=O)CI | 0.0631 µM (active) | 
19 | CCN1C[C@@]2(COC)[C@H]3[C@@H](OC)[C@H]4C1[C@@]3([C@H](OC)C[C@@H]2O)[C@H]1C[C@@]2(O)[C@@H](OC(=O)c3ccccc3)[C@@H]1[C@@]4(OC(C)=O)[C@H](O)[C@@H]2OC |  | -14.5% [at 25.6 µM]
20 | CN1CC[C@@]2(CCCN(C(=O)Oc3ccccc3)C2)C1 | 12.6 µM (active) | 
21 | CC1=C2C(=O)[C@@H]3[C@@H](CC=C4C[C@@H](O)CC[C@@]43C)[C@H]2CC[C@@]12O[C@H]1C[C@H](C)CN[C@H]1[C@@H]2C |  | 7.7% [at 11.4 µM]
22 | COc1ccc(C(=O)O[C@H]2CC[C@@]3(C)[C@H]4CC[C@H]5[C@]3(C[C@]3(O)[C@H]6CN7C[C@H](C)CC[C@H]7[C@](C)(O)[C@]6(O)[C@H](O)C[C@]53O)O[C@]24O)cc1OC |  | -3.45% [at 11.4 µM]

Row | Structure (SMILES) | AC50 | activity, negative = inhibition
23 | C[N+](C)(C)CCO |  | 10%
24 | C[C@@]12CC[C@@H]3[C@H](CCC4=CC(=O)CC[C@]43C)[C@@H]1CC[C@@H]2C(=O)COS(=O)(=O)c1ccc(Br)cc1 |  | 20.5% [at 11.4 µM]
25 | C[C@@H]1OC=C2[C@@H](O)[C@H]3O[C@H]3C(=O)[C@@]23[C@H]1[C@H]1C2=C([C@@H](O)[C@H]4O[C@@H]4C2=O)[C@@H]3O[C@@H]1C |  | -18.6% [at 11.4 µM]
26 | CCN=C=NCCCN(C)C |  | 0.783% [at 11.4 µM]
27 | CCOC(=O)[C@@H]1[C@@H]2c3ccccc3-c3ccccc3[C@H]2C[C@H]1O |  | -1.52% [at 11.4 µM]
28 | COCOc1ccc(Br)cc1C(=O)/C=C\c1ccc2c(c1)OCO2 | 3.16 µM (active) | 
29 | CC[C@@H]1[C@@H]2C[C@H]3[C@H]4N(C)c5ccccc5[C@@]45C[C@@H]([C@@H]2[C@@H]5O)N3[C@H]1O |  | 1.61% [at 25.6 µM]
30 | N[C@@H]1C=CC=C(C(=O)O)C1 |  | -0.917%
31 | Cc1ccc2c(c1)C1CN(C)CCC1N2C(=O)Nc1cccc(Cl)c1 (stereo not drawn) |  | inactive
32 | N[C@@H](Cc1cc(Br)c(O)c(Br)c1)C(=O)O |  | -16.7% [at 11.4 µM]
33 | Clc1ccc(C(c2ccc(Cl)cc2)n2cc[n+](C[C@@H](OCc3ccc(Cl)cc3Cl)c3ccc(Cl)cc3Cl)c2)cc1 | 15.8 µM (active) | 
34 | O=C1c2ccccc2-c2cc([N+](=O)[O-])c([N+](=O)[O-])cc21 | 0.501 µM (active) | 
35 | N=C(N)c1ccc(-c2ccc(-c3ccc(C(=N)N)cc3)o2)cc1 |  | 3.4% [at 11.4 µM]
36 | CCCCCCN=Cc1c(O)n(C)c(=O)n(C)c1=O |  | 16.4% [at 2.29 µM]
37 | CC[C@]1(OC(=O)CN)C(=O)OCc2c1cc1n(c2=O)Cc2cc3ccccc3nc2-1 |  | -27% [at 11.4 µM]
38 | CC1(C)[C@@H]2CC[C@]1(C)CN(CCC[N+](C)(C)C)C2 |  | 12.3% [at 11.4 µM]
39 | O=P(Nc1c(Cl)cccc1Cl)(c1ccccc1)c1nc2c(s1)CCCC2 (stereo not drawn) | 11.2 µM (active) | 
40 | O[C@@H](c1cc(-c2ccccc2)nc2c1ccc1ccccc12)[C@@H]1CCCCN1 |  | -0.102% [at 11.4 µM]
41 | CC(C)CN1CC2(CCN(C(=O)Oc3ccccc3)CC2)C1 |  | -5.86%
42 | Cc1o[nH]c(=O)c1C[C@@H](N)C(=O)O |  | inactive
43 | C[C@]1(O)CC[C@H]2[C@@H]3[C@@H](O)CC4=CC(=O)CC[C@@]4(C)[C@H]3CC[C@]21C |  | -2.12% [at 11.4 µM]
